Data taken from PubChem BioAssay AID2058 (Sanford-Burnham Center for Chemical Genomics, 2009).
Among all 290,000 compounds or so, about 150 (0.052%) were called active. Shown is part of a subset that was picked to be rich in actives. Entries with a potency or affinity are not part of this list. Values without a mark were called inactive.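 Rule for the calls: active = inhibition of at least 50% with at least 30 cells and total cytoplasm GFP at most 10,000,000; inconclusive = under 30 cells or total GFP of 10,000,000 plus; inactive = the rest.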

The molecules below were run against G-protein coupled receptor 35 (Homo sapiens) (UniProt Q9HC97) (assay: GPR35 antagonists blocking zaprinast-driven arrestin recruitment, primary screen, imaging, U2OS, beta-arrestin-GFP, zaprinast agonist (AID 2058)). Conditions: U2OS GPR35 beta-arrestin-GFP translocation imaging, zaprinast antagonism; at 10 µM; active compounds read high.
Chain of G-protein coupled receptor 35 (Homo sapiens) (Q9HC97 whole entry, looked up): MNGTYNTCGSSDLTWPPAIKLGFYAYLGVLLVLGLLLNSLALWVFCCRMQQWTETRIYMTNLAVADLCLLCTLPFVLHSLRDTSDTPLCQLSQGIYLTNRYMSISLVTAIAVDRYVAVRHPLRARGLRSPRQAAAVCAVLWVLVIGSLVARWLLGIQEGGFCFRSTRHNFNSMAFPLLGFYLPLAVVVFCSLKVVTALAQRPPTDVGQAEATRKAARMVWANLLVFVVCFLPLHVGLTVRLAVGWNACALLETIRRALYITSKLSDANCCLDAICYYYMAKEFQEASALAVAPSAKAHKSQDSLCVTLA

SMILES	inhibition
COc1ccc(/C=C2\CC/C(=C\c3ccc(OC)c(OC)c3)C2=O)cc1OC	-1.3%
Nc1c(S(=O)(=O)c2cccs2)c2nc3ccccc3nc2n1CC1CCCO1 (stereo unspecified)	4.2%
CC(=O)c1ccc(N2CCN(c3ncc(C(F)(F)F)cc3Cl)CC2)cc1	-3.2%
O=C(CN1C(=O)S/C(=C\c2ccc(C(=O)O)cc2)C1=O)Nc1ccccc1	-1.7%
O=C1c2ccc([N+](=O)[O-])cc2NC(c2ccco2)N1/N=C/c1ccco1 (stereo unspecified)	-4.6%
CN(C)/C=C1\C(=O)ON=C1c1ccccc1	-9.5%
Cc1cccc(N=Cc2cc(Br)cc(Cl)c2O)c1	-33.9%
O=C(Cn1cccc1C(=O)c1ccccc1)NCCCc1ccccc1	3.3%
O=C(/C=C/c1ccco1)Nc1ccccc1C(=O)Nc1cccc(C(=O)O)c1	-11.1%
COc1ccc(NC(=O)COC(=O)C2CC(=O)N(c3ccc(C)cc3)C2)cc1 (stereo unspecified)	-10.1%
CCC1(C)Cc2ccccc2-c2[nH][nH]c(=O)c21 (stereo unspecified)	-5.1%
Nc1nc2ccc([N+](=O)[O-])cc2[nH]1	20.4%
Cn1c(=O)[nH]c(=O)c2c1nc(Sc1nc3ccccc3s1)n2Cc1ccccc1	13.4%
FC(F)(F)c1cnc(-c2cnc3c(-c4ccc(Cl)cc4)cnn3c2)c(Cl)c1	2.1%
CN(Cc1nc(-c2cccc(Cl)c2)no1)C1CCOCC1	-8.4%
COc1ccc(Cc2nnc(SCC(=O)NC3CCCCC3)n2C)cc1	9.8%
O=C(NCc1nnc(SCc2ccc(F)cc2)n1-c1ccccc1)C12CC3CC(CC(C3)C1)C2	-5.2%
O=[N+]([O-])c1c(Nc2ccc(O)cc2)cc(Cl)c2nonc12	72.1% (active)
Cc1c(NC(=S)N/N=C/c2ccc(N(C)C)cc2)c(=O)n(-c2ccccc2)n1C	5.5%
N#C/C(=C/c1ccc(N2CCCCCC2)o1)c1ccc(Cl)cc1	87.6% (active)
Cc1ccc(C(OCC(O)CNC(CO)C(O)c2ccc([N+](=O)[O-])cc2)c2ccccc2)cc1 (stereo unspecified)	2%

SMILES	inhibition
Cc1ccc(OC(C)C(=O)Nc2ccc(S(=O)(=O)Nc3nccs3)cc2)cc1 (stereo unspecified)	-8.6%
CCCN1C(=O)/C(=C/c2c(N3CCNC(=O)C3CC(=O)OC)nc3c(C)cccn3c2=O)SC1=S (stereo unspecified)	12.4%
N#C/C(=C\c1ccccc1OCC(=O)O)c1nc2ccccc2[nH]1	-0.8%
N#Cc1c(C(F)(F)F)cc(-c2cccs2)nc1SCc1cccnc1	-12.1%
O=C(CCCN1C(=O)/C(=C\c2ccccc2)SC1=S)Nc1ccc(O)cc1C(=O)O	-10%
CC(C)COc1ccc(-c2nnc(-c3ccncc3)o2)cc1	2.8%
COc1cccc(CN2CCN(Cc3cccc4nonc34)CC2CCO)c1 (stereo unspecified)	8.1%
O=C(CCN1C(=O)/C(=C\c2ccccc2)SC1=S)Nc1ccc(C(=O)O)cc1	27.2%
COc1cccc(N2C(=O)CC(NNC(=O)c3cccs3)C2=O)c1 (stereo unspecified)	-15.4%
Cc1ccc(-c2c(C(=O)N/N=C/c3ccc(C)o3)nnn2-c2nonc2N)cc1	9.3%
CCN1C(=O)/C(=C/C=C2\N(CC)c3cc(S(=O)(=O)N(C)C)ccc3N2c2ccccc2)SC1=S	62% (active)
C=CCCCCCCCCc1nc(SCC(C)=O)n[nH]1	18.4%
COc1ccc(COc2ccccc2C(=O)Nc2ccccn2)cc1[N+](=O)[O-]	15.8%
CCOc1cccc(/C=C(/C#N)c2nc3ccccc3[nH]2)c1OCC(=O)O	-3.5%
CC(C)(C)c1ccc(/C=C2\CCn3c2nc2cc(C(=O)O)ccc2c3=O)cc1	17.9%
CC(C)N1C(=O)S/C(=C/c2ccc(Sc3nc4ccccc4[nH]3)o2)C1=O	-6.1%
O=C1CCCN2N=C(SCC(=O)Nc3ccccc3C(F)(F)F)SC2=N1	1.9%
Cc1[nH][nH]c(=O)c1N=Nc1ccc(Cl)cc1	-3.2%
NNC(=O)c1oc2nc(-c3cccs3)cc(-c3ccco3)c2c1N	-11.1%
N#Cc1ccccc1NC(=O)CNc1ccccc1N1CCCCC1	19.6%
COCC(C)NC(=S)Nc1ccccc1[N+](=O)[O-] (stereo unspecified)	-3.3%

SMILES	inhibition
O=C(NC1CCCc2ccccc21)c1cn2ccccc2n1 (stereo unspecified)	13.2%
COC(=O)c1cnn(-c2ccccc2)c1/C=N/NC(=S)Nc1ccccc1	35.2%
COc1ccc(/C=c2\s/c(=C/C(=O)c3ccc(C)cc3)[nH]c2=O)cc1OC	8.2%
COc1ccc(/C=C2\SC(=S)N(CCC(=O)N3CCCCC3)C2=O)cc1	1.2%
Cc1ccc(OCC(=O)N2CCN(C(=O)c3ccncc3)CC2)cc1	-6.5%
COc1cc(/C=N/NC(=O)CC2(C)OCCCO2)ccc1OCc1ccc(Cl)cc1Cl	10.6%
Cc1[nH]c(=O)[nH]c(=O)c1S(=O)(=O)N1CCCC(C(=O)N2CCN(c3ccccc3Cl)CC2)C1 (stereo unspecified)	3.5%
COc1cccc(/C=c2\s/c(=C/C(=O)c3ccc(C)cc3)[nH]c2=O)c1OC	-9.9%
Cc1cc(=O)oc2c(C)c3occc3cc12	-1.8%
Oc1ccc(C2=NN(c3ccccc3)C(c3ccc(F)cc3)C2)cc1 (stereo unspecified)	78.6% (active)
COc1cc(/C=N/O)cc(Cl)c1OC	1.8%
Cc1cc(NC(=O)CSc2nnc(-c3c[nH]c4ccccc34)n2-c2ccc(Cl)cc2)no1	3.9%
COc1ccc(OC)c2[nH]c(C(=O)N3CCC(C(=O)O)CC3)cc12	-3.2%
COCCN(CC(=O)NC1CCCCC1)C(=O)/C=C/C(=O)c1ccc(OC)cc1O	15.7%
CC1=CC(C)(C)N(C)C(=O)N1c1ccc(Cl)cc1	20.7%
Cc1ccc2[nH]cc(/C=C/c3cc[n+](C)cc3)c2c1	29.2%
O=C(/C=C\c1ccccc1)NCC(=O)N/N=C/c1ccc(O)cc1O	10.7%
O=C(Cn1cncn1)N/N=C/c1cccnc1	-13.5%
O=C(CCCC(=O)N(c1ccc(F)cc1)C(C(=O)NC1CCCC1)c1ccc(O)cc1)Nc1ccccn1 (stereo unspecified)	6.8%
